Hits are enriched below; roughly 19% of the tested compounds scored in any of these assays.
TDP1 cell noCPT – qHTS for Inhibitors of human tyrosyl-DNA phosphodiesterase 1 (TDP1): qHTS in cells in absence of CPT; DT40 Tdp1-/- hTDP1 cells, no CPT, ATP luminescence, 48 h; Potency, µM (series often up to 46.2 µM), actives largely listed as inhibitors; 420,000 tested, 15% active; AID 686978, 2013; also: nearly all actives have a fitted effect of over 55% in size
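Chicken DT40 Tdp1-/- cells stably complemented with human TDP1 were seeded at 400 cells/well with DMSO in place of 20 nM camptothecin. After compound pinning, cells grew at least 48 hr at 37 °C; viability read by CellTiter-Glo luminescence.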
KB-3-1 cytotox – KB-3-1 parental cell cytotoxicity; KB-3-1 viability, CellTiter-Glo ATP luminescence, 72 h; Potency, µM (series often up to 46.1 µM), hits mostly cytotoxic; 400,000 tested, 1.4% active; AID 1347075; also: nearly all actives have a fitted effect of over 60% in size
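Cytotoxicity measured as CellTiter-Glo luminescence after 72 h at 37 C. Compound titrations were pinned onto drug-naive KB-3-1 parental adenocarcinoma cells grown in DMEM with 10% FBS, and normalized data fitted to concentration-response curves.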
TDP1 cell CPT – growth inhibition of DT40 Tdp1-/-;hTDP1 cells with camptothecin (screen for TDP1 inhibitors). chicken DT40 Tdp1-/-;hTDP1 cells + 20 nM CPT, ATP luminescence, 48 h. Potency, µM (doses to about 46.2 µM), most hits filed as inhibitors. 420,000 tested, 12% active; also: nearly all actives have a fitted effect of over 55% in size
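Chicken DT40 Tdp1-/- cells complemented with human TDP1, 400 cells/well, exposed to compounds plus 20 nM camptothecin for at least 48 h at 37 C; viability read as ATP content by CellTiter-Glo luminescence.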
KB-V1 cytotox – kills drug-selected multidrug resistant KB-V1 cells; KB-V1 MDR cells viability, CellTiter-Glo, 72 h; 400,000 tested, 3.4% active; AID 1347076; Potency, µM (titrated, usually from 46.1 µM), actives largely listed as cytotoxic; also: nearly all actives have a fitted effect of over 60% in size
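KB-V1 MDR subline cells in DMEM (phenol-red free, 10% FBS) exposed to compounds in qHTS concentration series for 72 h at 37 degrees C. Viability read by CellTiter-Glo luminescence; concentration-effect curves fitted after normalization and correction.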
HT1080NT lethal – kills 2HG-producing HT-1080-NT fibrosarcoma cells; HT-1080-NT fibrosarcoma viability, CellTiter-Glo ATP luminescence, 48 h; Potency, µM (titrated, usually from 46.1 µM), most hits filed as cytotoxic; 360,000 tested, 1.6% active;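 also: NT is the 2HG producing partner of a matched IDH1 knockdown line; nearly all actives have a fitted effect of over 55% in size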
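Viability of the 2HG-overproducing fibrosarcoma line after 48 hours of compound exposure at 37 degrees C was determined by luminescence with CellTiter-Glo, and concentration-effect curves were then fitted and categorized.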
HT1080 IDH1KD tx – kills HT-1080 cells with IDH1 knockdown; Potency, µM (titrated, usually from 46.1 µM), most hits filed as cytotoxic; HT-1080 IDH1 knockdown viability, ATP luminescence, 48 h; 360,000 tested, 2% active
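After a 2 h attachment period, IDH1KD HT-1080 cells took pin-transferred compound for 48 h at 37 °C; ATP-based luminescence after 10 min room-temperature reagent incubation reported viability.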
Hits are given with their value; - = inactive; ? = inconclusive; . = not tested or not shown; [ ] = another dose, or the depositor's remark. Calls follow the shape of the dose curve; as a rule, active = well fitted curve in the direction sought with a large enough effect; inconclusive = small, poorly fitted or top-dose-only effect, or another doubt; inactive = no such curve, though single readings can be large; an effect the other way counts as inactive or inconclusive.

SMILES	TDP1 cell noCPT	KB-3-1 cytotox	TDP1 cell CPT	KB-V1 cytotox	HT1080NT lethal	HT1080 IDH1KD tx
CN(C)/C=C(/C(=O)c1ccc(Cl)cc1)S(=O)(=O)c1ccc(Cl)cc1	-	-	-	-	-	-
CC(C)(C)c1ccc(C(=O)NNC(=O)CCc2ccccc2)cc1	-	-	-	-	-	-
O=C(Nc1ccc(Cl)cc1)c1ccc2c(c1)N(Cc1ccccc1)CCS2	?	-	15µM	-	.	.
CSc1ccc(CCNC(=O)c2ccc(-n3c(C)cc4c3CCCC4)cc2)cc1	18.4µM	.	20.6µM	.	.	.
COc1ccc(NC(=O)c2c(C)oc3ccc(O)c(CN4CCCC4)c23)cc1Cl	?	-	?	-	.	.
COc1ccc(NC(=S)N2CCCC2c2ccc(OC)c(OC)c2)cc1 (centres undefined)	-	-	-	-	-	-
Cc1ccccc1C(=O)Nc1nnc(S(=O)(=O)N2CCCCC2)s1	-	-	?	-	-	-
Cc1ccc(C(O)Cn2nc(C)cc2C)cc1 (centres undefined)	?	-	?	-	-	-
COC(=O)C(=Cc1ccc(OCc2ccc([N+](=O)[O-])cc2)c(OC)c1)C(=O)OC	13µM	-	9.2µM	?	?	?
CCOc1ccc2nc(N3C(=O)CNC3=S)sc2c1	6.5µM	-	16µM	?	-	-
COc1ccc(NS(=O)(=O)c2ccc(NC(=S)NC(=O)C(C)C)cc2)cc1	16µM	-	18µM	-	-	-
CCn1c(C)c(P(c2ccccc2)c2ccccc2)[n+]2ccccc12	1.46µM	9.2µM	2.31µM	-	-	-
Cc1ccc(-n2nc(CO)c(C(=O)NCCCCc3ccccc3)n2)cc1	?	.	-	.	.	.
COC(=O)c1c(NC(=O)C(C)C)sc(C(=O)N2CCOCC2)c1C	-	-	-	-	-	-
O=C(NC(NCc1ccccc1)C(Cl)(Cl)Cl)c1cccnc1 (centres undefined)	-	-	-	-	-	-
CCOC(=O)c1ccc(N=Cc2nc3ccccc3n2C)cc1	18µM	-	?	-	-	-
COc1ccc(N2c3ccccc3CN(Cc3ccccc3)[C@@H](C)[C@H]2Cc2cccnc2)cc1	20.6µM	-	?	-	?	?
Cc1cccc2c(N3CCCC3)nc(CNS(=O)(=O)c3ccc4ccccc4c3)nc12	?	.	-[9.04 µM]	.	.	.
COc1ccccc1N1CCN(CCCNC(=O)Cn2ncc3c([nH]c4ccccc43)c2=O)CC1	21µM	-	?	?	-	-
O=C(Nc1cc([N+](=O)[O-])c2[nH]c(=O)c3ccccc3c2c1)C(F)(F)F	1.8µM	-	0.29µM	?	-	?
C(=C\c1ccnc2ccccc12)/c1ccc2ccccc2n1	7.94µM	-	7.08µM	?	.	.
CC(=O)c1ccc(C(=O)N(Cc2cccnc2)c2nc3c(Cl)cccc3s2)cc1	?	-	26µM	-	.	.

High-throughput results (PubChem)
